# This is a sample that favours compounds with a hit; in the whole collection about 15% have one here.
# VP16 counter = inhibits Gal4-VP16 luciferase reporter, ROR gamma counter-screen; Drosophila S2 Gal4-VP16 UAS-luciferase, luminescence, 20 h; Potency, µM (titrated, usually from 53.6 µM), inactives show top-dose activity, negative = inhibition, usual class: inhibitors; actives 3.5% (n = 310,000); AID 2546;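 note: Gal4-VP16 expression switched on by copper sulfate through the metallothionein promoter; nearly all actives have a fitted effect of over 50% in size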
# 12-LOX inh = inhibitors of human 12S-lipoxygenase ALOX12; P18054; purified 12hLO, xylenol orange hydroperoxide absorbance; Potency, µM (series often up to 108 µM), inactives show at the highest dose activity change, negative = inhibition, actives largely listed as inhibitors; actives 1.1% (n = 580,000); AID 1671190
# Target sequence (P18054 whole entry, looked up): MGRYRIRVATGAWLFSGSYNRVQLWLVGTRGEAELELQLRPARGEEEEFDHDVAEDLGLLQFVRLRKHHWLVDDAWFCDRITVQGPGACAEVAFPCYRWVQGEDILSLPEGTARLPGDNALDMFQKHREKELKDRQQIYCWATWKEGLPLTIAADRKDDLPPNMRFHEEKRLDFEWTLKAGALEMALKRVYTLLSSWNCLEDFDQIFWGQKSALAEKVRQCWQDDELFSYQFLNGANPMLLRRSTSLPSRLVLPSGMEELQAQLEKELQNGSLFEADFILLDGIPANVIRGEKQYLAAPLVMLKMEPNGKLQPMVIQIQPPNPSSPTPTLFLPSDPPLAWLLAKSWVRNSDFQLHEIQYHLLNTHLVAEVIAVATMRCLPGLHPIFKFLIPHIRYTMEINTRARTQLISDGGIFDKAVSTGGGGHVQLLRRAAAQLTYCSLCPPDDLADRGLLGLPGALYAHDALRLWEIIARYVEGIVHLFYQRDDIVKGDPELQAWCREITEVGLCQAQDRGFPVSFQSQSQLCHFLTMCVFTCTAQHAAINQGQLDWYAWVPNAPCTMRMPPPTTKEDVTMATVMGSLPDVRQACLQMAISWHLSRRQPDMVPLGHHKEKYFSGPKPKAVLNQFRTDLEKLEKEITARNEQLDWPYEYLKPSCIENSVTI
#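 Hydroperoxide product was detected by ferrous iron/xylenol orange as the 573 to 405 nm absorbance ratio. Arachidonic acid at 40 uM (final) was turned over for 30 min at room temperature by 150 nM human 12hLO, pH 7.0 Hepes buffer, after 15 min compound preincubation.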
# ELG1 DNA repair = ELG1-dependent DNA repair inhibition; HEK293T ELG1-luciferase reporter, luminescence, 16 h; DNA damage induced by 5-fluorouridine; Potency, µM (highest dose often 46.1 µM), for inactives: at the top dose activity change, negative = inhibition, hits mostly inhibitors; actives 2.3% (n = 330,000); AID 504467; note: nearly all actives have a fitted effect of over 55% in size
#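 Cells (2,000 per well) received 5-fluorouridine plus test compound or DMSO and were incubated 16 hr at 37 °C, 5% CO2. Luciferase activity was read by luminescence 30 min after ONE-Glo addition; signal suppression marked inhibition of damage-induced ELG1 function.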
# RORgamma inh = blocks mouse ROR gamma transcriptional activity | AID 2551 | Drosophila S2 Gal4-RORgamma UAS-luciferase reporter, 20 h | Potency, µM (top dose mostly 53.6 µM), without a hit: top-dose activity change, negative = inhibition, usual class: inhibitors | actives 5.4% (n = 310,000); note: nearly all actives have a fitted effect of over 60% in size
#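 Compounds are pin-transferred onto Drosophila Schneider cells expressing a copper-inducible Gal4–ROR gamma transactivation domain fusion. After 1 hr, copper sulfate is added to 700 uM final; luciferase is read 20 hr later.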
# TDP1 cell noCPT = qHTS for Inhibitors of human tyrosyl-DNA phosphodiesterase 1 (TDP1): qHTS in cells in absence of CPT. DT40 Tdp1-/- hTDP1 cells, no CPT, ATP luminescence, 48 h. Potency, µM (doses to about 46.2 µM), without a hit: top-dose activity change, negative = growth inhibition, hits mostly inhibitors. actives 15% (n = 420,000). AID 686978, 2013; note: nearly all actives have a fitted effect of over 55% in size
#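 Luminescent ATP content (CellTiter-Glo) served as the growth readout. Knockout chicken DT40 cells expressing human TDP1 were exposed to compounds without camptothecin for a minimum 48 hr at 37 °C.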
# DT40 TDP1 CPT = growth inhibition of DT40 Tdp1-/-;hTDP1 cells with camptothecin (screen for TDP1 inhibitors). AID 686979. Potency, µM (doses to about 46.2 µM), for the others: at the top dose activity change, negative = growth inhibition, most hits filed as inhibitors. chicken DT40 Tdp1-/-;hTDP1 cells + 20 nM CPT, ATP luminescence, 48 h. actives 12% (n = 420,000); note: nearly all actives have a fitted effect of over 55% in size
#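 Cell growth measured by CellTiter-Glo luminescence after a minimum 48 h, 37 C compound exposure with 20 nM CPT in Tdp1-knockout DT40 cells stably expressing hTDP1, seeded 400/well; qHTS titration format.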
# Active calls of the source: *; ? = inconclusive; / = not tested or not shown; [ ] = dose if it differs, or a comment. Calls come from the whole dose curve; as a rule, active = well fitted curve in the direction sought with a large enough effect; inconclusive = small, poorly fitted or top-dose-only effect, or another doubt; inactive = no such curve, though single readings can be large; an effect the other way counts as inactive or inconclusive. % is set by controls: 0 for no effect and ±100 for the full control effect; potency is the fitted concentration of half-maximal effect.
SMILES,VP16 counter,12-LOX inh,ELG1 DNA repair,RORgamma inh,TDP1 cell noCPT,DT40 TDP1 CPT
CCOc1ccc(-n2c(Cc3ccccc3)nnc2SCc2nc(-c3ccccc3OC)no2)cc1,/,-2%,/,/,16µM*,?
Cc1cccc(C2CC(c3ccc(Br)cc3)Nc3nc(N)nn32)c1 (centres undefined),5%,-5%,-1%,-4%,23µM*,21µM*
CC(NC(=O)c1ccc2c(c1)CCCC2)c1ccc(F)cc1F (centres undefined),/,40µM*,/,/,/,/
O=c1[nH]c(CN2CCN(C/C=C/c3ccccc3)CC2)nc2ccccc12,-2%,17%,-12%,14%,-26%,?
COc1ccc(OCCn2c(N)nc3ccccc32)cc1,-6%,-11%,5%,-29%,23µM*,?
CCOc1cc2c(cc1OCC)CN(CC(=O)Nc1ccccc1C(=O)NC1CC1)CC2,/,9%,-27%,/,-14%,?
COc1cc2c(cc1OC)CN(C(=S)Nc1ccccc1)CC2,-9%,-3%,-14%,11µM*,-25%,-29%
Cn1c(=O)c2c(nc(N3CCC(Cc4ccccc4)CC3)n2CC(=O)c2ccccc2)n(C)c1=O,/,7%,/,/,/,/
COc1cc(NC(=O)c2ccccc2OCc2ccccc2)cc(OC)c1OC,0%,6%,16µM*,-15%,16µM*,?
COc1ccccc1N1CCN(S(=O)(=O)c2ccc(F)c(C(=O)Nc3ccc(C)c(F)c3)c2)CC1,/,-22%,/,/,?,16µM*
CCc1nc2c(OCc3ccc(Cl)cc3)cccn2c1N(C)C(=O)c1ccncc1,/,0%,/,/,21µM*,21µM*
CCOC(=O)N1CCN(C(=O)C[C@@H]2C[C@@]3(C(=O)OCC)CCC=C3N(Cc3ccc(Cl)cc3Cl)C2=O)CC1,/,-26%,/,/,15µM*,18µM*
CCc1ccc(C(=O)N2CC(c3nnc(-c4ccncc4)o3)C3(CCOCC3)C2)cc1 (centres undefined),/,8%,/,/,/,/
CCn1ccnc1CN(C)Cc1nc(-c2ccc(C(=O)OC)cc2)no1,3%,21%,2%,-35%,-18%,-29%
Cc1c(NC(=O)Nc2cc(Cl)ccc2Cl)c(=O)n(-c2ccccc2)n1C,3%,302%,-13%,18%,-4%,1%
CC(=O)N1CCc2c(nc(-c3ccccn3)nc2N(C)CCCN(C)C)C1,/,74%,/,/,/,/
O=C1COCCN1C1CCN(S(=O)(=O)c2cccc(C(F)(F)F)c2)CC1,/,0%[6.33 µM],/,/,/,/
CNC(=S)N/N=C(\C)c1ccc2c(c1)OCCO2,8.9µM*,?,?,2.8µM*,-4%,-3%
CCc1nc(SCc2ccc(C(=O)OC)o2)c2c(=O)n(C)c(=O)n(C)c2n1,13%,31%,?,?,9.2µM*,15µM*
O=C(Nc1cccc(Nc2ccccc2)c1)c1cnn2c1NC(=C1CC1)C=C2C(F)F,/,/,/,/,14µM*,4.5µM*
Cc1n[nH]c(C)c1CNC(=O)C1CCCN(C2CCN(C(=O)C3CC3)CC2)C1 (centres undefined),/,24%,/,/,/,/
CC(C)(C)c1nc(C(=O)NCCc2ccc(Cl)cc2)n2ccncc12,/,1%[6.33 µM],/,/,/,/
CC(C)N(Cc1ccccc1)C(=O)CCc1ccccc1,10%,-6%,?,0%,?,15µM*
CC(C(=O)NCC1CCCO1)N(C(=O)c1snc(C(N)=O)c1N)c1ccccc1 (centres undefined),0%,-6%,5%,7%,-2%,-7%
CC(=O)OC1CC2C(C)(C)C(O)CC[C@@]2(C)C2CC[C@@]3(C)C(c4ccoc4)OC(=O)C4OC43[C@]12C (some centres undefined),-28%,/,/,-13%,21µM*,?
SMILES,VP16 counter,12-LOX inh,ELG1 DNA repair,RORgamma inh,TDP1 cell noCPT,DT40 TDP1 CPT
Cc1ccc2c(COC(=O)c3cccs3)cc(=O)oc2c1C,/,-23%,/,/,/,/
CCOC(=O)c1c(C)[nH]c(C(=O)C(C)Nc2ccccc2OC)c1C (centres undefined),/,4%,/,/,/,/
CN(C)/N=C/c1cc([N+](=O)[O-])ccc1O,-13%,-10%,1%,-36%,?,-23%
COc1ccc(N2CCN(Cc3nc4c(c(=O)n(C)c(=O)n4C)n3C(C)C)CC2)cc1,/,-12%,/,/,0.65µM*,1µM*
CC1CC(C)CN(C(=O)Cn2ncc3c([nH]c4ccccc43)c2=O)C1 (centres undefined),-21%,-9%,-4%,-39%,?,?
FC(F)(F)c1ccccc1NC(=S)NC1CCN(Cc2ccccc2)CC1,1%,-27%,-13%,-15%,6%,?
CCCCCCCn1c(CN2CCN(c3ccccc3)CC2)nc2c1c(=O)n(C)c(=O)n2C,/,7%,/,/,/,/
CC(=O)N1c2ccc(S(=O)(=O)N3CCC(C(=O)Nc4cccc(Cl)c4)CC3)cc2CC1C (centres undefined),11µM*,-8%,?,-31%,2.1µM*,2.1µM*
Cn1cccc1C(=O)N1CCC2(CC1)CCN(c1ncccn1)CC2,4%,-12%[57.4 µM],/,17%,?,?
CC(C)n1nc(C(=O)N2CCN(c3ncccn3)CC2)c2ccccc2c1=O,/,1%,/,/,/,/
CN1CCN(c2ccccc2NC(=O)c2ccc(OCc3ccccc3)cc2)CC1,/,?,?,-22%[0.365 µM],?,16µM*
Cc1cc(C)c(NC(=O)CSc2nc3ccccc3c3nc(CCn4cncc4C)nn23)c(C)c1,/,1%,/,/,15µM*,13µM*
COc1ccc(OC)c(N=Nc2c(O)c3ccccc3[nH]c2=O)c1,/,-1%,/,/,18µM*,15µM*
CC(C)N(Cc1nc(-c2ccccc2)no1)C(=O)C1CCCCC1,3%,8%,-2%,34%,?,?
O=C(Nc1ccn(CCCN2CCC(N3CCOCC3)CC2)c(=O)n1)OCc1ccccc1,/,?,/,/,-10%,-16%
CNc1nccc(N2CCC(CC(=O)NCc3cc(OC)cc(OC)c3)CC2)n1,/,40%,/,/,/,/
CCN(CC)CCCNc1nc2cc(OC)c(OC)cc2c2nc(-c3ccccc3)nn12,?,/,-1%,10µM*,5.2µM*,21µM*
O=C(NCC(c1cccnc1)N1CCc2ccccc2C1)C(=O)Nc1ccccc1 (centres undefined),/,6%,/,/,?,21µM*
COC(=O)c1cnn(-c2ccc(C(=O)Nc3cccc(Cl)c3C)cc2)c1N,/,0%,/,/,/,/
CCCCOC(=O)c1ccc(NC(=S)N2CCN(c3ncc4c(=O)c(C(=O)O)cn(CC)c4n3)CC2)cc1,7%,0%,?,0%,?,?
Cc1ccc(Cl)cc1N1CCN(CCCNC(=O)Cn2ncc3c([nH]c4ccccc43)c2=O)CC1,/,-40%,/,/,8.2µM*,15µM*
CCCOc1cccc(-c2cc(C(=O)O)c3cc(C)ccc3n2)c1,/,-17%,/,/,/,/
COc1ccc(NC(=O)CN(C)C(=O)c2ccc3c(c2)CC(c2ccccc2)OC3=O)cc1 (centres undefined),/,?,/,/,16µM*,26µM*
Cc1ccc(-n2ncc(C(=O)NCCN3CCC(Cc4ccccc4)CC3)c2C2CCN(C(=O)OC(C)(C)C)CC2)cc1,/,?,/,/,2.9µM*,4.6µM*

# Source: PubChem
